Most compounds without a hit are left out; they make up all but 18% or so of the library.
Six1-Eya2 blk – inhibitors of human Six1/Eya2 interaction. AlphaScreen GST-Six1/His-Eya2 binding, biochemical; hits give low values. hit rate 0.56% among 360,000. Q15475+O00167. activity change, % (concentration not given with the values); in the data active = activity change below about -65%; inconclusive = mostly about -30% to -63%
Target sequence (O00167 whole entry, looked up): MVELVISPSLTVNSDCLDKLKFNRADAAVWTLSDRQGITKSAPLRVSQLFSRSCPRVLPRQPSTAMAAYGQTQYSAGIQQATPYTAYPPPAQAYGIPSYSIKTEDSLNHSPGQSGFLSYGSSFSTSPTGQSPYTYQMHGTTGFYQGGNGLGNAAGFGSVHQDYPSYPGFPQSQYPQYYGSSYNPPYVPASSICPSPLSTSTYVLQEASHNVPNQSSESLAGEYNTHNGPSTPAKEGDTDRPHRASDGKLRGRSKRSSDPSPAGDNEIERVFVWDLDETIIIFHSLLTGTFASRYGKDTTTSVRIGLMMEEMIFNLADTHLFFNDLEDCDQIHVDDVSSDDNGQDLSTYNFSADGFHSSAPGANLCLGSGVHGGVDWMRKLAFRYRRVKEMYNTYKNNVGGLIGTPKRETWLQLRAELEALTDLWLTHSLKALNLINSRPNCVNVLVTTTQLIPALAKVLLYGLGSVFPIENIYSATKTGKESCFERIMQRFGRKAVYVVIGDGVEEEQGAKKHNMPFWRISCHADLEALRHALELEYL
Target sequence (Q15475 whole entry, looked up): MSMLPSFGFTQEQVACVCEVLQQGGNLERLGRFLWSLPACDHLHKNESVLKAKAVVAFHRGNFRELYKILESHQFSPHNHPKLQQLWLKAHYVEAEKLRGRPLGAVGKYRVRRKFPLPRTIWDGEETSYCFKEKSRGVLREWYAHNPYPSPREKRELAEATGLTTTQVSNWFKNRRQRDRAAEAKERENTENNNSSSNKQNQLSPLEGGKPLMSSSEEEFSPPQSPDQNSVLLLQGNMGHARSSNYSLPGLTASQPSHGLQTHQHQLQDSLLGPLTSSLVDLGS
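AlphaScreen with GST-Six1 and His-Eya2 (5X mix: 250 nM and 500 nM), glutathione donor and nickel acceptor beads; buffer 50 mM Tris pH 8.0, 300 mM NaCl, 1 mM TCEP; 1 h at 37 C in the dark.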
TDP1 cell CPT – growth inhibition of DT40 Tdp1-/-;hTDP1 cells with camptothecin (screen for TDP1 inhibitors); hit rate 12% among 420,000; chicken DT40 Tdp1-/-;hTDP1 cells + 20 nM CPT, ATP luminescence, 48 h; Potency, µM (top dose mostly 46.2 µM), for the others: at the top dose activity change, negative = growth inhibition, most hits filed as inhibitors; note: potency is the fitted concentration of half-maximal effect; nearly all actives have a fitted effect of over 55% in size
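Chicken DT40 Tdp1-/- cells complemented with human TDP1, 400 cells/well, exposed to compounds plus 20 nM camptothecin for at least 48 h at 37 C; viability read as ATP content by CellTiter-Glo luminescence.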
CtBP-E1A inh – inhibitors of CtBP/E1A interaction. AlphaScreen GST-E1A/His-CtBP binding, 1536-well; hits give low values. hit rate 0.49% among 340,000. activity change, % (no concentration beside the values); in the data active = activity change below about -65%; inconclusive = mostly about -30% to -63%
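Homogeneous bead-based format: GST-tagged E1A captured on glutathione donor beads, His-tagged CtBP on nickel acceptor beads; compounds precede bead addition by 2 h at 37 °C.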
TDP1 inh – TDP1 (human) enzyme inhibition. recombinant TDP1, AlphaScreen DNA substrate cleavage. Potency, µM (top dose mostly 130 µM), for the others: at the top dose activity change, negative = inhibition, usual class: inhibitors. Q9NUW8. hit rate 0.28% among 350,000. AID 485290; note: potency is the fitted concentration of half-maximal effect; nearly all actives have a fitted effect of over 40% in size
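Recombinant human Tdp1 (E. coli-expressed, 1 nM final) preincubated with compounds 15 min at room temperature, then 5'-biotin/3'-phosphotyrosine-FITC DNA substrate (15 nM final) added for 5 min. AlphaScreen beads (10 ug/ml final) added 10 min; cleavage lowers signal.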
IL1B secr inh – inflammasome signaling inhibition, IL-1 beta readout. hit rate 4.7% among 360,000. AID 743279. THP-1 LPS/ATP IL-1B secretion, AlphaLISA, 16 h; hits give low values. activity change, % at 57.5 µM; in the data active = activity change below about -50%; inconclusive = mostly about -30% to -49%
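THP-1 cells pretreated 1 hr with compounds (up to 57.5 uM final), then stimulated with LPS (250 ng/mL final) plus ATP (1.25 mM final); secreted IL-1B measured by AlphaLISA after 16 hr, decreased signal indicating inhibition.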
DT40 TDP1 no CPT – qHTS for Inhibitors of human tyrosyl-DNA phosphodiesterase 1 (TDP1): qHTS in cells in absence of CPT. DT40 Tdp1-/- hTDP1 cells, no CPT, ATP luminescence, 48 h. hit rate 15% among 420,000. Potency, µM (series often up to 46.2 µM), for the others: top-dose activity change, negative = growth inhibition, hits mostly inhibitors; note: potency is the fitted concentration of half-maximal effect; nearly all actives have a fitted effect of over 55% in size
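Growth kinetics read by CellTiter-Glo luminescence after ≥48 hr at 37 °C. Cells: DT40 Tdp1-/- stably carrying human TDP1, 400 per well, compound exposure in the absence of CPT (DMSO vehicle).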
* = called active by the depositor; ? = inconclusive; / = not tested or not shown; [ ] = remark or other dose. Unless noted, calls come from the whole dose curve; as a rule, active = well fitted curve in the direction sought with a large enough effect; inconclusive = small, poorly fitted or top-dose-only effect, or another doubt; inactive = no such curve, though single readings can be large; an effect the other way counts as inactive or inconclusive. % is set by controls: 0 for no effect and ±100 for the full control effect.

SMILES | Six1-Eya2 blk | TDP1 cell CPT | CtBP-E1A inh | TDP1 inh | IL1B secr inh | DT40 TDP1 no CPT
COc1ccc(NC(=O)C2CCN(S(=O)(=O)c3ccc4[nH]c5c(c4c3)CCCCC5)CC2)cc1 | / | ? | / | 5% | / | ?
CCn1cc(C(=O)NCc2ccc(C)cc2)c(=O)c2cc(S(=O)(=O)N3CCC(C)CC3)ccc21 | / | -6% | / | -2% | / | -18%
CC(C)N(Cc1nnc(-c2ccccc2Cl)o1)C(=O)COc1cccc(Cl)c1 | 13 | -24% | 0 | / | 13 | ?
COc1ccc(N(C)C(=O)c2oc(=O)c3ccccc3c2-c2ccc(C)cc2)c(OC)c1 | -1 | 21µM* | -15 | 6% | 0 | 16µM*
Cc1ccc(-c2noc(CCC(=O)NCC3CCN(Cc4cccc(C)c4)CC3)n2)cc1 | 2 | 18µM* | 8 | 7% | -67* | ?
CN(C(=O)CCc1nnc(-c2ccc(-c3ccccc3)cc2)o1)C1CCOCC1 | 1 | ? | 3 | 3% | 5 | 13µM*
COc1ccc(C=C2SC(=S)NC2=O)c(OC)c1OC | -8 | ? | -11 | / | ? | ?
Cc1ccc(C(=O)N2c3ccccc3N(Cc3ccccc3)C(=O)C2(C)C)cc1 | 4 | 15µM* | -12 | / | -68* | 20µM*
CCN(CC)CCCNC(=O)CCC(=O)NNc1nc2ccccc2c2nc(C)nn12 | -21 | 0% | -24 | 5% | 21 | 0%
Oc1cccc(NC(=S)N=Nc2c(O)[nH]c3ccc(Br)cc23)c1 | ? | ? | ? | / | -5 | ?
COc1ccc(S(=O)(=O)N2CCC(C(=O)N[C@@H](C)C(=O)NC3CCCC3)CC2)cc1 | 2 | 16µM* | 3 | 1% | 32 | ?
Cc1cccc(NC(=O)c2nc[nH]c2C(=O)Nc2cccc(C)c2)c1 | 10 | ? | -25 | 1% | 3 | 10µM*
O=C(c1cccc(S(=O)(=O)N2CCc3ccccc32)c1)N1CCN(c2ccccn2)CC1 | -4 | ? | -8 | 5% | -12 | 23µM*
COc1ccc(S(=O)(=O)Nc2ccc3c(c2)CC(=O)N([C@@H](C)CO)C[C@@H](C)[C@@H](CN(C)Cc2ccccc2)O3)cc1 | -5 | 18µM* | -4 | 2% | -15 | 16µM*
CCn1c2ccc(C)cc2c2nnc(SCCN3CCOCC3)nc21 | ? | ? | ? | 0% | -64* | 21µM*
COC(=O)C[C@H]1C[C@@H]2c3cc(NC(=O)Nc4ccc(F)cc4)ccc3O[C@@H]2[C@@H](CO)O1 | 9 | -4% | -21 | / | 13 | -9%
COc1ccc(/C=N/NC(=O)c2ccccc2O)cc1CN1CCOCC1 | -13 | 1% | -1 | 1% | 5 | -4%
Cc1cc2oc(C(=O)N(Cc3ccc(N(C)C)cc3)CC3CCCO3)c(C)c2cc1Cl (centres undefined) | / | ? | / | 5% | / | 18µM*
Cc1c(NC(=O)C(C)OC(=O)/C=C/c2ccco2)c(=O)n(-c2ccccc2)n1C (centres undefined) | -14 | -20% | 2 | ? | 6 | -13%
CC(=O)N1c2ccc(S(=O)(=O)N3CCC(C(=O)NCc4ccccc4)CC3)cc2CC1C (centres undefined) | 0 | ? | -1 | 4% | 14 | -19%
O=C(NCc1ccncc1)C(=O)NC1CC1 | 0 | 7% | -1 | 3% | 0 | -5%
Cc1cc(C)nc(SCCC(=O)N(C)C)n1 | 2 | -12% | -7 | 3% | 37 | 2%
CN(C(=O)CN1C(=O)S/C(=C\c2cccc(Cl)c2)C1=O)C1CCS(=O)(=O)C1 (centres undefined) | 6 | ? | / | 0% | -20 | ?
COc1cccc(CN2CCN(Cc3cc4ccccc4[nH]3)CC2CCO)c1 (centres undefined) | -1 | ? | / | / | -11 | ?
Cc1cccc(N2C(=O)N3[C@H](c4ccc(Br)cc4)[C@@H]4C(=O)N(C(C)(C)C)C(=O)[C@@H]4[C@]3(C)C2=O)c1 | -7 | 18µM* | 2 | / | -5 | ?
SMILES | Six1-Eya2 blk | TDP1 cell CPT | CtBP-E1A inh | TDP1 inh | IL1B secr inh | DT40 TDP1 no CPT
CCc1nnc2sc(-c3ccc(NC(=O)CSc4ccc(Cl)cc4)cc3)nn12 | -20 | -28% | -6 | / | -18 | ?
CCc1ccc(NC(=O)CSc2nc3nccnc3c(=O)n2CCc2c[nH]c3ccccc23)cc1 | / | 8.2µM* | / | 4% | / | 4.1µM*
CCc1nc2ccccc2c(C(=O)OCc2nc3ccccc3c(=O)[nH]2)c1C | -8 | 3.3µM* | -2 | -2% | -56* | 4.6µM*
CC(NC(=O)CCc1nnc(-c2ccc(-c3ccccc3)cc2)o1)c1nccs1 (centres undefined) | 3 | 26µM* | 6 | 4% | -15 | 21µM*
CC(C)c1nnc(NC(=O)c2cccs2)s1 | 8 | 2% | 4 | 3% | -17 | -7%
O=[N+]([O-])c1ccc2c(c1)C=C/C2=C\c1ccccc1 | / | -19% | / | / | / | -11%
COc1ccc(NS(=O)(=O)c2cc(NC(=O)c3cccc(OCc4c(C)noc4C)c3)ccc2OC)cc1 | 1 | ? | 2 | 2% | 4 | 23µM*
O=C(O)c1ccnc(C(=O)O)c1 | -69* | -1% | ? | 1% | 0 | 1%
O=C(Nc1ccc(S(=O)(=O)N2CCCCC2)cc1)c1ccncc1 | -6 | ? | -4 | 5% | 0 | ?
COc1ccc(/C=C2\CCC(C3CCCC3)C2=O)c(OC)c1OC (centres undefined) | 3 | ? | -25 | / | -8 | 18µM*
O=C(Cc1ccccc1)Nc1ccc(NC(=O)c2ccco2)cc1 | 11 | 3% | -18 | -15% | ? | -24%
CC(=O)N1N=C(c2ccc(Br)cc2)OC1(C)CC(=O)Nc1ccccc1 (centres undefined) | -1 | -18% | -16 | 0% | ? | ?
O=C(CNC(=O)c1ccncc1)N/N=C/c1ccc(O)cc1O | -90* | ? | / | -3% | 6 | 18µM*
Cc1cccc(CNc2ccnc(-c3ccccc3CN(C)C)n2)c1 | / | 13µM* | / | 5%[56.1 µM] | / | 7.3µM*
COc1ccc(/C=C(\C#N)C(=O)NCc2ccccc2)cc1 | 1 | -1% | 7 | / | -20 | 5%
COCCN(C(=O)C(C)C)c1nnc(-c2cccc(C)c2)s1 | 0 | -6% | 7 | -4% | -53* | -21%
